TLR9-MyD88 inh = TLR9-MyD88 interaction inhibition; inhibition, % at 4.98 µM; 0.21% of 340,000 active; CHO BLA complementation TLR9-MyD88, CCF4 FRET ratio; Q9NR96+Q99836;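 active means inhibition above the mean over all tested compounds plus 3 SD, cut at about 21% in these data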
TMEM16A act = activators or potentiators of mouse TMEM16A chloride channel. Q8BHY3. HEK293 TMEM16A/YFP-H148Q/I152L, iodide quench fluorescence; stronger effect = lower value. B-score at 10 µM. 0.3% of 340,000 active. AID 623877;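 active means fluorescence-ratio B-score plate-corrected deviation score at least 3 library SD below zero, with starting fluorescence score within 5 deviations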;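 further: channel opened by trigger with iodide after compound preincubation; score built on the fluorescence ratio of max minus min over baseline; more negative score means more quench and so TMEM16A activation or potentiation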
TLR4-MyD88 BLA = blocks binding of human TLR4 to MyD88; O00206+Q99836; HeLa CL3-4 TLR4/MyD88 BLA complementation, FRET ratio; inhibition, % at 8.4 µM; 0.18% of 200,000 active; AID 861; in the data active means inhibition above about 25%
HTR2A ag = mouse HTR2A agonism via beta-arrestin recruitment. activation, % at 7.6 µM. 0.66% of 360,000 active. P35363. CHO-K1 mHTR2A beta-arrestin complementation, luminescence; percent of 30 µM serotonin response;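 active means activation above a run cutoff, the mean activation of all tested compounds plus 3 SD, cut at about 14% in these data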
NOD2-RIPK2 inh = inhibitors of human NOD2-RIPK2 interaction; O43353; CHO BLA complementation NOD2-RIPK2, CCF4 ratio; inhibition, % at 4.98 µM; 0.38% of 360,000 active; in the data active means inhibition above about 21%
ANO1 block = blocks the mouse calcium-activated chloride channel TMEM16A. normalized B-score (activity score, 25-100; higher = stronger inhibition) at 10 µM. 1.2% of 310,000 active. AID 588511. Q8BHY3. HEK293 TMEM16A/YFP iodide influx fluorescence, ionomycin;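 active means ratio plate-corrected score three or more library SD toward inhibition, starting fluorescence score within five deviations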;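 further: score derived from kinetic fluorescence span divided by baseline fluorescence per well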
TMEM16A reconf = TMEM16A (mouse) chloride channel inhibition, re-confirmation | inhibition, % at 10 µM | HEK293 TMEM16A/YFP-H148Q, iodide quench fluorescence; ionomycin added to raise cell calcium | 39% of 2,300 active | shares compounds with ANO1 block | AID 652189;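 active means mean duplicate percent inhibition, scaled so buffer wells are 0 and the reference blocker 100, over three buffer SD above buffer mean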
TMEM16A Ca cntr = calcium mobilization counter-screen hit for TMEM16A inhibitor series. TMEM16A/YFP HEK293, Fluo4 calcium mobilization. shares compounds with ANO1 block. 2% of 2,300 active. calcium response (% of ionomycin), % at 10 µM;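 active means duplicate-averaged calcium signal over 20% of the ionomycin maximum, relative to buffer baseline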;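 further: each well's signal is peak minus trough fluorescence divided by its pre-addition baseline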
Parental YFP cnt = counter-screen for TMEM16A inhibitors: effect in parental YFP-HEK293 cells. AID 652233. 2,300 tested, under 10 active. YFP ratio F(max-min)/F0 at 10 µM. iodide YFP quench, ionomycin. shares compounds with ANO1 block;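 active means yellow fluorescent protein signal ratio exceeding the buffer control mean by over 5 SD of those controls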;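 further: ratio is mean of duplicate wells from kinetic YFP trace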
ClC-1 inh = blocks the rat ClC-1 voltage-dependent chloride channel; AID 652236; 2,300 tested, under 10 active; CHO ClC-1-YFP, iodide influx fluorescence quench; iodide control reads 0, buffer control 100; ratio percent, % at 10 µM; shares compounds with ANO1 block;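 active means duplicate-mean ratio percent above the mean of iodide-only control wells, which defines zero, plus 5 of their SD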;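 further: higher percent means stronger block of ClC-1 iodide influx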
Of the large screens only hits and unclear results are named; the others gave an inactive call (follow-up assays come after a bar, where shown). Only some compounds are listed: those with a hit (about 2.4% of all), similar ones and a draw of the others.

O=C(CN1CCN(S(=O)(=O)c2ccc(C(F)(F)F)cc2)CC1)N1CCNC1=O	none (no result: TLR4-MyD88 BLA, ANO1 block)
COc1cc(C)c(C(=O)Oc2cc(C)c(C(=O)O)c(O)c2)c(O)c1	ANO1 block 100 (no result: TLR4-MyD88 BLA) | TMEM16A reconf 18% | TMEM16A Ca cntr inactive | Parental YFP cnt inactive | ClC-1 inh inactive
O=C(/C=C/c1c(Cl)cccc1Cl)NCc1ccco1	none
COC(=O)CNC(c1ccccc1)c1cc(C)ccc1NC(=O)CNC(=O)OCc1ccccc1 (configuration not stated)	none
Cc1cc(C)c(C#N)c(SCc2ccccc2C)n1	ANO1 block 25 | TMEM16A reconf inactive | TMEM16A Ca cntr inactive | Parental YFP cnt inactive | ClC-1 inh inactive
Fc1ccccc1OCCSc1nnnn1-c1ccccc1	none | TMEM16A reconf 22% | TMEM16A Ca cntr inactive | Parental YFP cnt inactive | ClC-1 inh inactive
CCCCn1c(N)c(N(CCOC)C(=O)COC(=O)c2ccccc2NCCO)c(=O)[nH]c1=O	none (no result: TLR4-MyD88 BLA, ANO1 block)
COc1ccc(C)cc1NC(=O)c1ccccc1NS(=O)(=O)c1ccc(Cl)s1	ANO1 block 100 | TMEM16A reconf 48% | TMEM16A Ca cntr inactive | Parental YFP cnt inactive | ClC-1 inh inactive
CCCCNC(=O)c1ccccc1C(=O)NCCCC	none
CCCCNC(=O)CSc1nc2c(sc(=S)n2-c2cc(Cl)ccc2OC)c(=O)[nH]1	none (no result: TLR4-MyD88 BLA)
CC1(C(=O)NCCCN2CCOCC2)Oc2cccnc2NC1=O (configuration not stated)	none
O=C1Nc2ccccc2-n2nnnc2C1N1CCN(c2ccc(F)cc2)CC1 (configuration not stated)	none (no result: TLR9-MyD88 inh, TMEM16A act, TLR4-MyD88 BLA, ANO1 block)
Cc1ccc(-c2nc(CS(=O)(=O)CC(=O)N3CCc4ccccc4C3)c(C)o2)cc1	ANO1 block 25 | TMEM16A reconf 25.5% | TMEM16A Ca cntr inactive | Parental YFP cnt inactive | ClC-1 inh inactive
Clc1ccc(-c2nnc(CSc3nnc(-c4cccs4)n3Cc3ccccc3)o2)cc1	ANO1 block 25 | TMEM16A reconf 41.5% | TMEM16A Ca cntr inactive | Parental YFP cnt inactive | ClC-1 inh inactive
COc1ccc(C)cc1NC(=O)C1CCCN(S(=O)(=O)c2cccc3cccnc23)C1 (configuration not stated)	ANO1 block 100 (no result: TLR4-MyD88 BLA) | TMEM16A reconf inactive | TMEM16A Ca cntr inactive | Parental YFP cnt inactive | ClC-1 inh inactive
COCCN(C(=O)c1ccc(N2CCCC2=O)cc1)c1c(N)n(CC(C)C)c(=O)[nH]c1=O	none (no result: TLR4-MyD88 BLA, ANO1 block)
CC1CN(C)C(C)c2c1oc1ccc(N)cc21 (configuration not stated)	none
COc1ccc(C(=O)Nc2ccc(C)c(S(=O)(=O)N3CCCCCC3)c2)cc1	ANO1 block 100 | TMEM16A reconf inactive | TMEM16A Ca cntr inactive | Parental YFP cnt inactive | ClC-1 inh inactive
CCOc1ccc(C(=O)CCC(=O)N2CCN(S(=O)(=O)c3cccc(F)c3)CC2)cc1	none (no result: TLR4-MyD88 BLA, ANO1 block)
CCn1cc(C(=O)O)c(=O)c2ccc(C)nc21	none
C/C(=N\NC(=O)c1c(Cl)c(C)nn1C)c1ccc(NC(=O)c2ccncc2)cc1	none
Cc1ccc(OCc2ccc(C(=O)N3CCCC3)o2)cc1C	ANO1 block 25 (no result: TLR4-MyD88 BLA) | TMEM16A reconf inactive | TMEM16A Ca cntr inactive | Parental YFP cnt inactive | ClC-1 inh inactive
CCCN1CCc2c(sc(NC(=O)c3ccc(S(=O)(=O)N(C)c4ccccc4)cc3)c2C(=O)NC)C1	none (no result: TLR4-MyD88 BLA) | TMEM16A reconf 23.5% | TMEM16A Ca cntr inactive | Parental YFP cnt inactive | ClC-1 inh inactive
O=C(N/N=C/c1ccc(O)cc1)c1ccc(COc2cc(Cl)ccc2Cl)o1	TMEM16A act -5.6, ANO1 block 25 | TMEM16A reconf inactive | TMEM16A Ca cntr inactive | Parental YFP cnt inactive | ClC-1 inh inactive
CCS(=O)(=O)Nc1cccc(C2=NN(S(=O)(=O)c3ccccc3)C(c3cccs3)C2)c1 (configuration not stated)	none | TMEM16A reconf inactive | TMEM16A Ca cntr inactive | Parental YFP cnt inactive | ClC-1 inh inactive
O=C(NCc1cccnc1)c1ccc(COc2ccccc2Br)cc1	none
CC(=O)Nc1ccc(Nc2nnc(-c3ccc(C)c(S(N)(=O)=O)c3)c3ccccc23)cc1	none (no result: TLR4-MyD88 BLA)
O=S(=O)(NC1CCCC1)c1cc(F)ccc1F	none (no result: TLR4-MyD88 BLA)
CN(Cc1ccco1)S(=O)(=O)c1nnc(NC(=O)c2cccc(Cl)c2)s1	ANO1 block 25 (no result: TLR4-MyD88 BLA) | TMEM16A reconf 26% | TMEM16A Ca cntr inactive | Parental YFP cnt inactive | ClC-1 inh inactive
CCO[C@H]1OC(C(=O)N2CCN(Cc3ccc4c(c3)OCO4)CC2)=C[C@@H](c2cn(C(C)=O)c3ccccc23)[C@@H]1CCCO	none
O=C(COc1ccc2ccccc2c1)Nc1ccc(Br)cc1C(=O)O	ANO1 block 100 (no result: TLR4-MyD88 BLA) | TMEM16A reconf 42% | TMEM16A Ca cntr inactive | Parental YFP cnt inactive | ClC-1 inh inactive
O=C(NCc1cccnc1)c1ccc(COc2ccccc2Cl)cc1	ANO1 block 25 | TMEM16A reconf 19% | TMEM16A Ca cntr inactive | Parental YFP cnt inactive | ClC-1 inh inactive
Cc1cccc(N2CCN(C(=O)CSCc3c(C)noc3C)CC2)c1C	ANO1 block 100 | TMEM16A reconf 42% | TMEM16A Ca cntr inactive | Parental YFP cnt inactive | ClC-1 inh inactive
COc1ccc(CC(=O)Nc2oc(-c3ccccc3)c(-c3ccccc3)c2C#N)cc1OC	none
O=C(CSc1nccn1Cc1ccccc1)Nc1nccs1	ANO1 block 25 | TMEM16A reconf inactive | TMEM16A Ca cntr inactive | Parental YFP cnt inactive | ClC-1 inh inactive
Cc1ccc(SC[C@H](C)CN2CC[C@H](C(C)(C)C)CCC2=O)cc1	ANO1 block 100 (no result: TLR4-MyD88 BLA) | TMEM16A reconf 38% | TMEM16A Ca cntr inactive | Parental YFP cnt inactive | ClC-1 inh inactive
Cc1cc2c(c(=O)o1)C1(C)CC(C)(O2)c2c(cc(C)oc2=O)O1	none (no result: TLR9-MyD88 inh, TMEM16A act, TLR4-MyD88 BLA, ANO1 block)
O=C(CCc1ccc(S(=O)(=O)N2CCOCC2)cc1)Oc1ccccc1	ANO1 block 25 | TMEM16A reconf inactive | TMEM16A Ca cntr inactive | Parental YFP cnt inactive | ClC-1 inh inactive
Cc1ccc(Nc2nnc(SCC(=O)Nc3ccc(S(=O)(=O)N4CCOCC4)cc3)s2)cc1	none
O=C(Nc1ccccc1C(=O)Nc1nnc(C(F)(F)F)s1)c1ccccc1Cl	ANO1 block 100 (no result: TLR4-MyD88 BLA) | TMEM16A reconf 33.0% | TMEM16A Ca cntr inactive | Parental YFP cnt inactive | ClC-1 inh inactive

From PubChem BioAssay
